Drawing on PubChem BioAssay AID1566 (Sanford-Burnham Center for Chemical Genomics, 2009), this text covers inhibition for 95 molecules.

Structures are written as SMILES. Screen size: about 290,000 compounds; about 1,800 (0.62%) were called active. What follows is part of a selection rich in actives, with near analogues and random picks from the rest. Values without a mark were called inactive. No stated cut-off is given here; in the data, active means inhibition above about 50%; inactive means the rest.

The assay is described as follows: inhibition of NOD2-driven NF-kB reporter – cell-based, luminescence, uHTS, HEK293 (AID 1566). To be noted: HEK293 NOD2/NF-kB luciferase reporter, at 4 µM, active compounds read high. For orientation: In a reporter assay the amount or activity of a reporter protein is the signal.
For `COc1ccc(-c2csc(NC(=O)Cc3cc(OC)c(OC)c(OC)c3)n2)cc1OC`, the inhibition is 22.7%.

With `Cc1cc2c(s1)c1cnn(Cc3ccccc3F)c(=O)c1n2C`, the inhibition is 10.1%.

Regarding `Cc1nc(N2CCN(c3ccccn3)CC2)c2c(C)c(C(=O)N3CCN(c4cccc(Cl)c4)CC3)sc2n1`, the inhibition was 38.7%.

As to `N#CC12CCCCC1CC1CCCCC1(C#N)N2N` (stereo not given), the inhibition is 1.8%.

As to `Cc1nc2ccccc2c2oc(C(=O)NCc3ccc4c(c3)OCO4)cc12`, the inhibition is 45.9%.

On to `COc1ccc(-n2ncc3c(N4CCC(C)CC4)ncnc32)cc1`, for which the inhibition was -97.6%.

Take `CN(C)CCNC(=O)c1cc2cc(Br)ccc2oc1=O`: the inhibition is -0.6%.

Regarding `C=CCn1c(C)cc(C2=NNC(=NCC)SC2)c1C`, the inhibition was 92.6% (active).

For `COc1cc(NC(=O)c2cccs2)c(C(=O)OCC(=O)c2cc(C)n(-c3ccc(F)cc3)c2C)cc1OC`, the inhibition is 9.1%.

With `CCCCCCN1C=CC(=C2C(=O)c3ccccc3C2=O)C=C1`, the inhibition was -6.6%.

Consider `Cc1ccc(C(=O)O/N=C(/c2nonc2N)N(C)C)cc1`, for which the inhibition is 12.2%.

In the case of `CC(=O)Nc1cccc(-n2nnc(SCC(=O)Nc3ccccc3)n2)c1`, the inhibition was 0.6%.

For the molecule `Cn1nnc2cc(C(=O)NCc3ccc4c(c3)OCO4)ccc21`, the inhibition is -37.1%.

Turning to `COCCn1c(C)cc(C(=O)COC(=O)c2ccc(Br)o2)c1C`, the inhibition is 4.7%.

As for `COc1nc(OC)nc(Oc2ccc(Cl)cc2[N+](=O)[O-])n1`, the inhibition is 10.1%.

Consider `Cn1c(=O)c2c(nc(SCC(=O)O)n2Cc2cc3c(cc2Cl)OCO3)n(C)c1=O`, for which the inhibition was 3%.

With `Cc1noc(C)c1CSCC(=O)OCC(=O)NC1CCCCC1`, the inhibition was 1.1%.

Take `O=C(NCCc1cccc(Cl)c1)c1ccc(OC2CCN(Cc3ccccn3)CC2)cc1`: the inhibition is 53.1% (active).

With `Cc1nn(-c2ccccc2)c(Cl)c1/C=N/NC(=O)OC(C)(C)C`, the inhibition is -73.9%.

In the case of `Cc1ccc(C(=O)NNC(=O)CCN2C(=O)C3CCCCC3C2=O)cc1` (stereo not given), the inhibition was 11.6%.

Take `CCN1CCN(CCC(=O)Nc2ccc(F)c(F)c2)CC1`: the inhibition is 1.5%.

`O=C(c1ccc(Cn2c(=O)[nH]c3ccccc3c2=O)cc1)N1CCN(c2ccccn2)CC1`: the inhibition is 15.4%.

On to `COc1ccc(OC)c(NC(=O)C2CC(=O)N(c3ccccc3)C2)c1` (stereo not given), for which the inhibition is -11.1%.

Take `C=CCn1c(C)cc(C2=NNC(=Nc3ccc(C)cc3)SC2)c1C`: the inhibition is 3%.

With `O=C(CCS(=O)(=O)c1ccccc1)NC1CCCCC1`, the inhibition is -43.9%.

Turning to `CC(=O)c1ccc(O)c(CC=C(C)C)c1`, the inhibition is 34.2%.

With `CCCCCN1C=CC(=C2C(=O)c3ccccc3C2=O)C=C1`, the inhibition is 73.5% (active).

For the molecule `O=C(NC1=C(Nc2ccc(Cl)cc2)C(=O)c2ccccc2C1=O)c1ccccc1`, the inhibition is 24.3%.

In the case of `Cc1nc(N2CCN(c3ccccn3)CC2)c2c(C)c(C(=O)Nc3c(F)cc(F)cc3Br)sc2n1`, the inhibition is 33.9%.

Take `CCOC(=O)CSc1nc(C)c2ccccc2n1`: the inhibition is 3.1%.

`Cc1cc(C)c(S(=O)(=O)Nc2cc(SCC(=O)O)c(O)c3ccccc23)cc1C`: the inhibition was 29.2%.

As for `CCC(=O)c1ccccc1OCCN1CCN(Cc2ccccc2)CC1`, the inhibition is 2.5%.

For the molecule `O=C(NC1=C(NC2CCS(=O)(=O)C2)C(=O)c2ccccc2C1=O)c1ccccc1` (stereo not given), the inhibition was 73.2% (active).

On to `CC(C)(C#N)NC(=O)C(=O)c1c(-c2ccccc2)cc2ccccn12`, for which the inhibition is 5%.

With `OCCN1CCN(CC(O)COc2ccc(C34CC5CC(CC(C5)C3)C4)cc2)CC1` (stereo not given), the inhibition was 6%.

For `Cc1oc(-c2ccccc2Cl)nc1CSc1nc2c(c(=O)[nH]1)CCC2`, the inhibition was -2%.

As for `Fc1ccccc1NC(=S)NNc1ncc(C(F)(F)F)cc1Cl`, the inhibition is 13.7%.

With `C=CCN=C1NN=C(c2cc(C)n(CC=C)c2C)CS1`, the inhibition was 73.6% (active).

For the molecule `Cc1ccc(S(=O)(=O)NCc2ccc(C(=O)N3CCCC3)cc2)cc1`, the inhibition is -3.3%.

Turning to `Cc1ncc(CO)c(CNc2ccc(-c3nc4ccccc4[nH]3)cc2)c1O`, the inhibition is -99.7%.

As to `COc1ccc(-n2c(=O)c(CCC(=O)N(C)Cc3ccccc3C)nc3ccccc32)cc1`, the inhibition was 0.2%.

Consider `CCOC(=O)CC1C(=O)NCCN1c1nc2c(C)cccn2c(=O)c1/C=C1\SC(=S)N(C(C)CC)C1=O` (stereo not given), for which the inhibition is 49%.

For the molecule `O=C(CN1C(=O)c2ccccc2S1(=O)=O)c1cccc(Br)c1`, the inhibition is 0.6%.

Consider `Cc1cccc2sc(NC(=O)CSc3nnnn3C)nc12`, for which the inhibition is -7%.

As to `CN(Cc1cccnc1)C(=O)c1cc(COc2ccc3c(c2)CCCC3)on1`, the inhibition was -14.6%.

Take `O=C1CC(N2CCN(C/C=C/c3ccccc3)CC2)C(=O)N1Cc1cccs1` (stereo not given): the inhibition was 7.5%.

In the case of `CCOc1ccccc1N1CCN(C(=O)c2c(Cl)cnn2C)CC1`, the inhibition was 9.1%.

As for `Nc1ccc(Oc2cc(N)cc(Oc3ccccc3)c2)cc1`, the inhibition is -93.4%.

On to `CCc1ccc(N2CN(Cc3ccco3)CNC2=S)cc1`, for which the inhibition was 4.9%.

On to `O=C(Nc1ccccc1)Nc1cccc(C(F)(F)F)c1`, for which the inhibition was -38.6%.

For `Cc1nnc(SCC(=O)Nc2cccc([N+](=O)[O-])c2)n1CC1CCCO1` (stereo not given), the inhibition is 2.2%.

Take `Cc1cnn(-c2cc(N/N=C/c3ccc(F)cc3)ncn2)c1`: the inhibition was -26.9%.

For `CCOc1ccc(NC(=O)CC2C(=O)N(c3ccccc3)C(=O)N2CCc2cccs2)cc1` (stereo not given), the inhibition is 23.4%.

As for `O=C(OC1CCCCC1)c1ccc(NC(=O)C2CCCCC2)cc1`, the inhibition is 8.6%.

For the molecule `Cc1cccnc1NC(=O)CCNC(=O)c1ccccc1Cl`, the inhibition was -22.7%.

For the molecule `O=C(NCCN1CCOCC1)c1ccccc1N1C(=O)[C@@H]2Cc3c([nH]c4ccccc34)C(c3ccccc3)N2C1=O` (stereo not given in full), the inhibition is 5.2%.

As to `CCOc1ccccc1N(CC(=O)NCC1CCCO1)C(=O)CNS(=O)(=O)c1ccccc1` (stereo not given), the inhibition was -15.5%.

In the case of `O=C1/C(=C/c2cccnc2)CC/C1=C\c1cccnc1`, the inhibition was 1.3%.

On to `CCOC(=O)c1ccc2c(c1)nc(SCC(=O)c1ccco1)n2CC`, for which the inhibition is 8.2%.

In the case of `Cc1cccc(SCC(=O)Nc2ccc3c(c2)OCCO3)c1`, the inhibition is -70.2%.

For `O=C(NCCNc1ccnc2cc(Cl)ccc12)c1ccccc1F`, the inhibition is 54.8% (active).

For `CCCSc1nnc(-c2c[nH]c3ccccc23)n1CC`, the inhibition is -33.8%.

For the molecule `Cc1c(-c2nc(-c3ccc(C(F)(F)F)cc3)no2)n(C)oc1=O`, the inhibition was -51.2%.

Take `CC1=NN(C(=O)Cn2ccc([N+](=O)[O-])n2)C(O)(C(F)(F)F)C1` (stereo not given): the inhibition is 12.1%.

`O=c1cc(CSc2nc3ccccc3c(=O)[nH]2)c2ccc(O)cc2o1`: the inhibition is 70.3% (active).

In the case of `COc1ccc(C(=O)CSc2cc(C)nc3nc(C)nn23)cc1OC`, the inhibition was 14%.

`CCN1C(=O)/C(=C/c2ccc(OCc3ccc(C(=O)O)cc3)c(Cl)c2)NC1=S`: the inhibition is 57.5% (active).

Turning to `CC(C)Cc1nc(N2CCN(C(=O)c3ccco3)CC2)c(C#N)c2c1CCC2`, the inhibition was 13.3%.

In the case of `O=C(c1ccc2c(=O)n(-c3ccccc3)c(=O)[nH]c2c1)N1CCN(c2ccc(F)cc2)CC1`, the inhibition is 14.2%.

For `CCN1CCN(C2=C(NS(=O)(=O)c3ccc(C)cc3)C(=O)c3ccccc3C2=O)CC1`, the inhibition is 38%.

For `COc1ccccc1OCC(=O)NC1CCCCCC1`, the inhibition is 10.3%.

As to `CCCc1nc2ccccc2c(C(=O)OCC(=O)Nc2cccc(S(=O)(=O)N3CCOCC3)c2)c1CC`, the inhibition was -4.4%.

On to `O=c1c(Cl)c(N2CCOCC2)cnn1-c1nc2ccccc2[nH]1`, for which the inhibition was -110%.

In the case of `O=C(NCCc1ccccc1)C1CCCN(c2ncnc3c2nc2n3CCCCC2)C1` (stereo not given), the inhibition is 18.5%.

`CC1(C)c2ccccc2N2CCC(=O)NC21/C=C/c1ccco1` (stereo not given): the inhibition was 3.8%.

`Cc1ccc(NC(=O)Cc2ccccc2)c(C)c1`: the inhibition is -14.9%.

For `c1ccc(-c2ccc(-c3nc(-c4ccccn4)no3)cc2)cc1`, the inhibition is 67% (active).

As for `Clc1ccc(/C=C/c2nc(Cl)c(-c3ccc(Cl)cc3)c(Cl)n2)cc1`, the inhibition is 15.1%.

For `Cc1cccc(-n2c(C)cc(C=C3C(=O)c4ccccc4C3=O)c2C)c1`, the inhibition was 57.4% (active).

For `COCCn1c(C)cc(C(=O)COC(=O)c2ccccc2Br)c1C`, the inhibition was 68.7% (active).

Regarding `CCCCCCCC(=O)N/N=C/c1ccc([N+](=O)[O-])o1`, the inhibition was 16.9%.

In the case of `COCCCN=C1NN=C(c2cc(C)n(Cc3ccccc3Cl)c2C)CS1`, the inhibition is -30.7%.

For `Cc1nnsc1C(=O)NC1CCCc2c1cnn2-c1ccccc1F` (stereo not given), the inhibition is 51.1% (active).

Regarding `BrC(=C\c1ccccc1)/C=N/Nc1nc(N2CCOCC2)nc(N2CCOCC2)n1`, the inhibition is -54.1%.

With `O=C(O)CCCc1nc(-c2ccccc2)no1`, the inhibition is -10%.

For the molecule `CCCCC1=CC2=CC(=O)C(C)(OC(=O)CC)C(=O)C2=CN1C1CCCC1` (stereo not given), the inhibition is 33.3%.

On to `O=C(CCc1ccccc1Cl)Nc1cccc(S(=O)(=O)N2CCCC2)c1`, for which the inhibition is 4%.

With `CCCCN(CC)CCCNC(=O)Cn1nc(Cc2ccncc2)c2ccccc2c1=O`, the inhibition is 2.4%.

`Cc1ccc(C2/C(=C(/O)c3cnn(-c4ccccc4)c3C)C(=O)C(=O)N2CCN2CCOCC2)o1` (stereo not given): the inhibition was -58.4%.

Take `Cc1ccccc1C(=O)N1CCN(C(c2ccccc2)c2ccccc2)CC1`: the inhibition is 46.9%.

As for `CCc1ccc(NC(=S)N(Cc2cccnc2)Cc2ccco2)cc1`, the inhibition was 6.5%.

As for `C=CCn1c(CSCc2ccccc2)nnc1SCC(=O)N1CCN(c2ccccc2)CC1`, the inhibition is 0.4%.

For `Cc1occc1C(=O)n1nnc2ccccc21`, the inhibition was 7.3%.

Regarding `Cc1nnsc1C(=O)NC1CCCc2c1cnn2-c1ccc(F)cc1F` (stereo not given), the inhibition is 49.3%.

Take `Cc1nn(-c2cc(N3CCCCC3)ccc2[N+](=O)[O-])c(=O)c2ccccc12`: the inhibition was -6.2%.

The term inhibition denotes the change of the read-out against control, counted positive when it falls.
